Test results taken from PubChem BioAssay AID1159580 (chemical genetic matrix, 2015).
Out of some 5,500 compounds screened, about 2,000 (36%) were called active. About 18% were inconclusive and are not listed. Rule as the data show it: active = normalized growth mostly below about 0.91 (no sharp cut-off); inconclusive = no clear call, values can overlap the other calls; inactive = mostly above about 0.92. This is one part of the list.

Assay: chemical genetic growth profiling, strain panel (AID 1159580);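 also: tested at 20 µM; growth read once vehicle control cultures reached saturation at 30 °C; 1 = growth at the plate median or of vehicle wells; lower values mean less growth of the strain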
Details: growth OD

Measured: normalized growth

COc1ccc2c(c1)c(CC(=O)OCC(=O)O)c(C)n2C(=O)c1ccc(Cl)cc1
inactive: S. cerevisiae deletion strains, locus YJR075W, strain HOC1, hits give low values 1.03 | S. cerevisiae deletion strains, locus YKL009W, strain mrt4, hits give low values 0.951 | S. cerevisiae deletion strains, locus YKL068W, hits give low values 1.01 | S. cerevisiae deletion strains, locus YKL085W, strain MDH1 (second series), hits give low values 0.984 | S. cerevisiae deletion strains, locus YKL085W, strain MDH1, hits give low values 0.984 | S. cerevisiae deletion strains, locus YKL160W, strain elf1, hits give low values 0.99 | S. cerevisiae deletion strains, locus YKL190W, strain CNB1, hits give low values 1.01 | S. cerevisiae deletion strains, locus YKR001C, strain vps1, hits give low values 1.02 | S. cerevisiae deletion strains, locus YKR026C, strain gcn3, hits give low values 0.991 | S. cerevisiae deletion strains, locus YKR091W, strain srl3, hits give low values 1 | S. cerevisiae deletion strains, locus YLL001W, strain dnm1, hits give low values 0.958 | S. cerevisiae deletion strains, locus YLL026W, hits give low values 0.997 | S. cerevisiae deletion strains, locus YLL041C, strain sdh2, hits give low values 0.995 | S. cerevisiae deletion strains, locus YLR027C, strain aat2, hits give low values 0.971 | S. cerevisiae deletion strains, locus YLR039C, strain RIC1, hits give low values 1.03 | S. cerevisiae deletion strains, locus YLR058C, strain SHM2, hits give low values 1.02 | S. cerevisiae deletion strains, locus YLR102C, strain apc9, hits give low values 1.01 | S. cerevisiae deletion strains, locus YLR113W, strain HOG1, hits give low values 0.991 | S. cerevisiae deletion strains, locus YLR221C, strain rsa3, hits give low values 0.998 | S. cerevisiae deletion strains, locus YLR258W, strain gsy2, hits give low values 1 | S. cerevisiae deletion strains, locus YLR262C, strain YPT6 (second series), hits give low values 0.99 | S. cerevisiae deletion strains, locus YLR262C, strain YPT6, hits give low values 1.03 | S. cerevisiae deletion strains, locus YLR268W, strain sec22, hits give low values 1.06 | S. cerevisiae deletion strains, locus YLR320W, strain mms22, hits give low values 1.01 | S. cerevisiae deletion strains, locus YLR330W, strain CHS5, hits give low values 1.01 | S. cerevisiae deletion strains, locus YLR342W, strain FKS1 (second series), hits give low values 1.02 | S. cerevisiae deletion strains, locus YLR342W, strain FKS1, hits give low values 0.971 | S. cerevisiae deletion strains, locus YLR357W, strain rsc2, hits give low values 0.946 | S. cerevisiae deletion strains, locus YLR370C, strain arc18, hits give low values 0.983 | S. cerevisiae deletion strains, locus YLR371W, strain rom2, hits give low values 1.02 | S. cerevisiae deletion strains, locus YLR384C, strain iki3, hits give low values 0.982 | S. cerevisiae deletion strains, locus YLR418C, strain cdc73, hits give low values 1.03 | S. cerevisiae deletion strains, locus YML016C, strain PPZ1, hits give low values 1 | S. cerevisiae deletion strains, locus YML032C, strain rad52, hits give low values 1.02 | S. cerevisiae deletion strains, locus YML120C, strain ndi1, hits give low values 0.982 | S. cerevisiae deletion strains, locus YML124C, strain tub3, hits give low values 1.02 | S. cerevisiae deletion strains, locus YMR058W, strain fet3, hits give low values 0.995 | S. cerevisiae deletion strains, locus YMR078C, strain ctf18, hits give low values 1.01 | S. cerevisiae deletion strains, locus YMR125W, strain sto1, hits give low values 1 | S. cerevisiae deletion strains, locus YMR129W, hits give low values 1.01 | S. cerevisiae deletion strains, locus YMR205C, strain PFK2, hits give low values 0.976 | S. cerevisiae deletion strains, locus YMR223W, strain ubp8, hits give low values 1.02 | S. cerevisiae deletion strains, locus YMR231W, strain pep5, hits give low values 0.991 | S. cerevisiae deletion strains, locus YMR263W, strain SAP30, hits give low values 1.02 | S. cerevisiae deletion strains, locus YMR307W, strain GAS1, hits give low values 1.04 | S. cerevisiae deletion strains, locus YNL067W, strain RPL9B, hits give low values 1.03 | S. cerevisiae deletion strains, locus YNL071W, strain lat1, hits give low values 1.01 | S. cerevisiae deletion strains, locus YNL128W, strain TEP1, hits give low values 1.02 | S. cerevisiae deletion strains, locus YNL153C, strain GIM3, hits give low values 1.02 | S. cerevisiae deletion strains, locus YNL183C, strain NPR1, hits give low values 0.868 | S. cerevisiae deletion strains, locus YNL209W, strain ssb2, hits give low values 1.01 | S. cerevisiae deletion strains, locus YNL233W, strain BNI4, hits give low values 1.02 | S. cerevisiae deletion strains, locus YNL248C, strain rpa49, hits give low values 1.03 | S. cerevisiae deletion strains, locus YNL250W, strain rad50, hits give low values 1.02 | S. cerevisiae deletion strains, locus YNL271C, strain bni1, hits give low values 1.02 | S. cerevisiae deletion strains, locus YNL298W, strain CLA4, hits give low values 0.998 | S. cerevisiae deletion strains, locus YNL307C, strain MCK1, hits give low values 1.02 | S. cerevisiae deletion strains, locus YNL322C, strain KRE1 (second series), hits give low values 1.01 | S. cerevisiae deletion strains, locus YNL322C, strain KRE1, hits give low values 1.01 | S. cerevisiae deletion strains, locus YNR049C, strain mso1, hits give low values 0.995 | S. cerevisiae deletion strains, locus YNR052C, strain pop2, hits give low values 1 | S. cerevisiae deletion strains, locus YOL006C, strain TOP1, hits give low values 1.11 | S. cerevisiae deletion strains, locus YOL012C, strain htz1 0.843 | S. cerevisiae deletion strains, locus YOL147C, strain pex11, hits give low values 1.02 | S. cerevisiae deletion strains, locus YOR001W, strain rrp6, hits give low values 0.969 | S. cerevisiae deletion strains, locus YOR061W, strain CKA2, hits give low values 1.01 | S. cerevisiae deletion strains, locus YOR069W, strain VPS5, hits give low values 1.01 | S. cerevisiae deletion strains, locus YOR070C, strain gyp1, hits give low values 1.01 | S. cerevisiae deletion strains, locus YOR080W, strain dia2, hits give low values 0.976 | S. cerevisiae deletion strains, locus YOR083W, strain WHI5, hits give low values 0.951 | S. cerevisiae deletion strains, locus YOR106W, strain vam3, hits give low values 0.975 | S. cerevisiae deletion strains, locus YOR136W, strain idh2, hits give low values 1.02 | S. cerevisiae deletion strains, locus YOR144C, strain elg1, hits give low values 1.02 | S. cerevisiae deletion strains, locus YOR184W, strain ser1, hits give low values 1.02 | S. cerevisiae deletion strains, locus YOR231W, strain MKK1, hits give low values 0.97 | S. cerevisiae deletion strains, locus YOR265W, strain rbl2, hits give low values 1 | S. cerevisiae deletion strains, locus YOR270C, strain vph1, hits give low values 1 | S. cerevisiae deletion strains, locus YOR290C, strain snf2, hits give low values 1.02 | S. cerevisiae deletion strains, locus YOR316C, strain cot1, hits give low values 1.02 | S. cerevisiae deletion strains, locus YPL051W, strain arl3, hits give low values 0.998 | S. cerevisiae deletion strains, locus YPL055C, strain LGE1, hits give low values 1.02 | S. cerevisiae deletion strains, locus YPL078C, strain atp4, hits give low values 0.986 | S. cerevisiae deletion strains, locus YPL106C, strain sse1, hits give low values 1.02 | S. cerevisiae deletion strains, locus YPL240C, strain hsp82, hits give low values 0.982 | S. cerevisiae deletion strains, locus YPL241C, strain CIN2, hits give low values 1 | S. cerevisiae deletion strains, locus YPL256C, strain CLN2, hits give low values 0.963 | S. cerevisiae deletion strains, locus YPR119W, strain clb2, hits give low values 1.01 | S. cerevisiae deletion strains, locus YPR141C, strain kar3, hits give low values 1.02 | S. cerevisiae deletion strains, locus YPR163C, strain tif3, hits give low values 1.02 | S. cerevisiae deletion strains, locus YPR167C, strain met16, hits give low values 1.01 | S. cerevisiae deletion strains, strain wtn01, hits give low values 1.02 | S. cerevisiae strains, strain wild type, hits give low values 1.01
